Measured values from the supplement of paper PMC6555819.

Assays:
Experiment in all cases: PBM binding z-score (relative to random genomic background probes); higher = stronger binding; sequences stand for … in GC…GCGATTGACAGCGTAGAATGAAGG
[1] = system: PPARg:RXRa DBDmut IVT, anti-RXR (DBD mutation: RXRa K156A/R161A, NR concentration 270 nM, RXRa partner concentration 90 nM)
Outline: (§1)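 The probes on custom Agilent 4×180K protein-binding microarrays were double-stranded, with 34-nt variable regions bearing direct-repeat seeds, single-nucleotide variants, half-site ablations and random human genomic background sequences. Incubation lasted 1 h with ligand-free nuclear receptor dimers in PBS pH 7.4, 2% milk, 0.02% Triton X-100, 1 mM DTT, 0.2 mg/mL BSA and 0.4 mg/ml salmon testes DNA. Antibodies against each partner (one per run) detected bound dimers, and fluorescence scans were regression-normalized. Binding z-scores take the random background probes as reference.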

[2] = system: PPARg:RXRa IVT, anti-PPARg (NR concentration 270 nM, RXRa partner concentration 90 nM)
Outline: as §1

[3] = system: PPARg DBDmut:RXRa IVT, anti-PPARg (DBD mutation: PPARg1 K132A/R137A, NR concentration 270 nM, RXRa partner concentration 90 nM)
Outline: as §1

[4] = system: PPARg DBDmut IVT, anti-PPARg (DBD mutation: PPARg1 K132A/R137A, NR concentration 270 nM)
Outline: as §1

[5] = system: PPARg homodimer (NR concentration 180 nM)
Outline: as §1

[6] = system: PXR:RXRa (NR concentration 270 nM, RXRa partner concentration 90 nM)
Outline: as §1

[7] = system: PXR homodimer (NR concentration 270 nM)
Outline: as §1

[8] = system: RARa:RXR (NR concentration 270 nM, RXRa partner concentration 90 nM)
Outline: as §1

[9] = system: RARa homodimer (NR concentration 270 nM)
Outline: as §1

[10] = system: RARb:RXRa (NR concentration 270 nM, RXRa partner concentration 90 nM)
Outline: as §1

Sequence	PBM binding z-score [1]	PBM binding z-score [2]	PBM binding z-score [3]	PBM binding z-score [4]	PBM binding z-score [5]	PBM binding z-score [6]	PBM binding z-score [7]	PBM binding z-score [8]	PBM binding z-score [9]	PBM binding z-score [10]
CGTCCAAGGTCATAGCAGGTCAGTGAAGACAGAT	3.54	4.67	0.604	1.12	3.76	6.05	2.47	5.07	1.79	5.09
TGAATGAGTTTATAAGATCAGGGAACGTTGCAAA	-0.937	-0.179	0.631	0.748	0.106	0.215	0.318	0.174	0.105	-0.00933
CCTACTGGGCCAAAGGTTATTGATTCCAATGCTC	5.27	5.88	0.256	-0.287	0.925	1.39	0.0532	2.34	-0.256	1.53
CCTATTAGTTGACCGTAAGGGCAACCGAAGCTCG	0.0924	0.672	0.0839	-0.0421	1.63	0.919	0.939	1.35	1.56	1.91
CAAACTAGGTCAAGAGCTCAAAGTCCGCTTCCCG	8.17	8.44	4.03	2.91	2.57	1.06	-0.169	2.14	0.0982	3.99
CCTCGGAGGACAGAAGGCCAGAGCTGTCCGCTTT	-0.668	-1.07	-2.21	-1.68	-0.167	-0.524	-1.34	-0.34	-0.862	0.374
TCTTCTAGGTCAACGATGGTCAGCTAATCTGCTA	7.21	7.26	2.6	3.07	2.69	2.23	0.345	2.8	1.21	4.31
TCTTGTAGATCCGCAGGTTAAGAAAGCTGGCCAA	1.29	-0.0295	0.383	-0.621	-0.223	0.161	-1.09	0.597	-0.725	0.136
TCATATAGTTAAATGCTAGGTGAAAGTCCGATCT	2.22	0.879	0.746	1.69	1.11	0.631	0.356	0.763	1.49	0.272
CTCGAAAGGCCGGTTGAGGTGAGTATACGGATAA	-0.491	-0.359	-0.611	-0.528	-1.35	-0.133	-0.38	1.91	-1.14	0.703
CGTCAAAGTTCAACTAAGGTACCGTAAAGCACGC	0.831	1.71	0.452	0.671	2.68	4.87	3.81	3.96	1.72	5.21
CCTACTAGGCCAAAGGTCATTGATTCCAATGCTC	6.51	7.41	1.46	1.49	3.89	5.56	2.25	6.39	2.46	4.79
ATCTCTAGGTAAGACTCAGTTCAGCGAAGAACGC	1.67	1.01	0.389	0.673	0.96	0.943	1.37	0.477	1.01	0.277
TCTCGGAGGACACGAAAGGTCAGAGTTCGACATC	1.62	1.81	-0.309	-0.696	3.27	4.98	3	5.55	1.69	4.16
AGAATGAGGTTATTAGGATCAGGGAATTGCGGTC	3.64	3.55	0.306	0.466	1.24	1.38	0.752	1.57	1.06	1.53
CCTGCTAGATCATGGTCAGCTAATCTACAGTATG	0.393	-0.546	-0.661	-0.698	-0.74	-0.448	-0.524	-0.328	-0.726	-0.0385
CTCGAAAGGTCGGATGAGGTGAGTATACGGATAA	0.154	0.983	0.973	-0.0346	0.968	3.55	-0.0327	2.62	0.562	3.32
GCGACTGGGGCAAAGCAGGTTACCATGAGGTTGG	4.46	3.79	-0.666	-1.4	0.0533	0.378	-0.61	0.383	-0.939	0.981
TAGCCTAGGTCGTTGGGCCAGTATAGTACGCATC	-0.226	0.592	-0.845	-0.754	-0.186	-0.0683	-0.446	0.0528	-0.627	1.02
CGGACTGGGGCAGAAAGGTTACCATACCATCCGG	3.24	4.12	-0.341	-0.159	1.44	1.41	0.0628	1.82	0.413	2.12
GCTCGGAGGACAAGGTCAGAGTTTTGTCCGTAGA	0.207	0.996	-0.873	-1.18	0.43	1.95	0.373	2.23	-0.47	3.46
CCGACTGGCGCAAAGGTTACCATACTCAGTACGA	0.771	2.5	-1.09	-0.747	0.747	1.7	-0.233	2.04	-0.0622	1.75
ACTTACGGGGCAACGAGGTTATAGCACGCGTATA	2.66	2.16	0.904	0.257	0.811	1.62	0.644	1.73	0.365	1.63
